In PubChem BioAssay AID2685 (National Center for Advancing Translational Sciences (NCATS), 2010):
The whole screen tested about 320,000 compounds, of which about 2,100 (0.66%) were called active. Roughly 53% stayed inconclusive and do not appear here. Calls come from the whole dose curve; as a rule, active = well fitted inhibition curve with a large enough effect in the signal ratio, with a control signal flat (not every such curve was filed as active); inconclusive = small, poorly fitted or top-dose-only effect, or effect the other way, or a change in a side signal; inactive = flat fitted curve, though single readings scatter; the % refers to the signal ratio. What follows is part of a selection rich in actives, with near analogues and random picks from the rest.
Potency is the fitted concentration of half-maximal effect.

Test: qHTS Assay for Lipid Storage Modulators in Drosophila S3 Cells;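 for cell number change: cells counted by Cell Tracker Red CMTPX staining in the red channel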; for lipid storage change, negative = inhibition: % is set by controls: 0 for no effect and ±100 for the full control effect
Conditions: BODIPY lipid droplet fluorescence, 18-24 h, cells fed with added oleic acid; cell number change: measured here: cell count max response; series mostly up to 46.1 µM
In short: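 Drosophila S3 cells got compounds at several concentrations plus oleic acid (400 uM solution). Laser-scanning cytometry with 488 nm excitation read lipid droplets at 500-530 nm and cells at 575-640 nm. Percent activity was relative to 20 uM Triacsin C.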
For `Cc1cccc(Cc2c(C)[nH]c(=O)c(C#N)c2C)c1`, the cell number change was -1.36% and the lipid storage change, negative = inhibition was -17.3% [at 9.22 µM] (inactive). In the case of `Cc1cccc(-n2c(=S)[nH]c3nc4c(cc3c2=O)COC(C)(C)C4)c1`, the Potency was “inactive” and the cell number change was 18.9%. With `Nc1ccc(S(=O)(=O)NC2=NCCCCC2)cc1` the Potency was “inactive” and the cell number change was 11.2%. For `Cc1c(OC(C)C(=O)NCCCN2CCOCC2)ccc2c3c(c(=O)oc12)CCCC3` (stereo unspecified), the Potency was “inactive” and the cell number change was 8.4%. With `O=C1ON=C(c2ccccc2)/C1=C/c1cccnc1` the Potency was “inactive” and the cell number change was 4.4%. In the case of `CCn1cc(C2=NOC(C(=O)Nc3ccc4c(c3)OCO4)C2)c(C)n1` (stereo unspecified), the Potency was 7.31 µM (active) and the cell number change was -25.4%. For `O=C(Nc1ccccc1C(=O)NCCCN1CCOCC1)c1ccccc1`, the Potency was “inactive” and the cell number change was 15.2%. For `C=CCn1c(SCc2ccc(C(=O)NCCO)cc2)nc2sc(C)c(C)c2c1=O`, the Potency was “inactive” and the cell number change was 22.5%. With `COc1ccc(OC)c(S(=O)(=O)Nc2ccc3oc(C)c(C(C)=O)c3c2)c1` the Potency was “inactive” and the cell number change was -9.21%. In the case of `COc1ccc(CCNC(=O)c2ccc(=O)[nH]c2)cc1OC`, the Potency was “inactive” and the cell number change was 10.1%. In the case of `CC(=O)c1cccc(NC(=O)c2cccc(S(=O)(=O)N3CCOCC3)c2)c1`, the Potency was “inactive” and the cell number change was 0.952%. For `CC12COC3(C(=O)Nc4nccs4)CC1CCC32C` (stereo unspecified), the Potency was “inactive” and the cell number change was 20.9%. With `O=C1CN(CC(=O)N2CCOCC2)c2ccccc2O1` the Potency was “inactive”. In the case of `COc1ccc(CCNC(=O)c2cc3c(=O)n4ccccc4nc3n(CCCN3CCOCC3)c2=N)cc1OC`, the Potency was “inactive” and the cell number change was 3.54%. With `COCCNc1nc(CSc2ccccc2)nc2sc(C)c(C)c12` the Potency was “inactive” and the cell number change was 2.1%. In the case of `N#Cc1ccc(Cl)cc1NC(=O)CNCc1cccs1`, the Potency was “inactive” and the cell number change was 4.81%. For `Cc1ccc(-n2nc3c(=O)n(CC(=O)NCc4ccc(C)o4)nc(C)c3c2C)cc1`, the Potency was “inactive” and the cell number change was -10.7%. In the case of `CC(=O)c1c(C)[nH]c(C(=O)NCc2cccs2)c1C`, the Potency was “inactive”. For `O=C(O)C1CC(=O)N(C2CCCCC2)C1c1ccccc1` (stereo unspecified), the Potency was “inactive” and the cell number change was -5.69%. For `Cc1cc(/C=C2\SC(=S)N(Cc3ccco3)C2=O)c(C)n1-c1cccnc1`, the Potency was 23.1 µM (active). For `CCN(c1ccccc1)S(=O)(=O)c1cc2c(cc1C)n(C)c(=O)c(=O)n2C`, the Potency was 8.2 µM (active) and the cell number change was -9.51%. With `O=C(NN(C(=O)C1CC1)c1nc2ccccc2s1)C1CC1` the Potency was “inactive” and the cell number change was 4.43%. In the case of `Cc1cccc(C)c1NS(=O)(=O)c1ccc(-c2ccc(=O)[nH]n2)o1`, the Potency was 16.4 µM (active) and the cell number change was -21.6%. In the case of `O=C(Nc1cccc(C(F)(F)F)c1)c1cccnc1N1CCCC1`, the Potency was “inactive”. With `C[N+]1(C)CC2([N+](=O)[O-])CC=C(Oc3ccccc3)C([N+](=O)[O-])(C2)C1` (stereo unspecified) the Potency was “inactive” and the cell number change was -16.8%. With `COC(C(=O)Nc1ccnn1C1CCN(Cc2nccs2)CC1)c1ccccc1` (stereo unspecified) the Potency was 18.4 µM (active) and the cell number change was -27.2%. In the case of `COC(CNC(=O)c1ccc2nc(-c3ccccc3)c(-c3ccccc3)nc2c1)OC`, the Potency was “inactive” and the cell number change was -6.61%. In the case of `CN(C(=O)CCN1C(=O)/C(=C/c2ccccc2)SC1=S)C1CCS(=O)(=O)C1` (stereo unspecified), the Potency was “inactive” and the cell number change was 10.8%. With `Cn1nnnc1SCC(=O)Nc1ccccn1` the Potency was 5.8 µM (active) and the cell number change was -3.74%. In the case of `CC1CN(C(=O)CN2C(=O)c3ccccc3C2=O)CC(C)O1` (stereo unspecified), the Potency was 23.1 µM (active) and the cell number change was -24.9%. For `Cc1onc(-c2ccccc2Cl)c1C(=O)N1CCC(C)CC1`, the Potency was “inactive” and the cell number change was -10.5%. In the case of `Cc1nc(N2CCN(c3ccccc3O)CC2)c2c(-c3ccccc3)csc2n1`, the Potency was 4.11 µM (active) and the cell number change was -4.5%. With `O=C(O)CC1S/C(=N/N=C/c2ccc(Br)cc2)N(c2ccccc2)C1=O` (stereo unspecified) the Potency was “inactive” and the cell number change was -1.06%. For `CCCc1c(O)c2ccccc2[nH]c1=O`, the Potency was “inactive” and the cell number change was 3.83%. For `CC(=O)N/C(=C\c1ccccc1)C(=O)OCC(=O)N(C)C1CCCCC1`, the Potency was “inactive” and the cell number change was 11.6%. For `O=C(c1ccc(Cl)cc1)c1ccc(CN2C(=O)c3ccccc3C2=O)o1`, the Potency was “inactive” and the cell number change was 8.92%. With `CN1C/C(=C/c2ccncc2)C(=O)/C(=C/c2ccncc2)C1` the Potency was “inactive” and the cell number change was 15.3%. In the case of `COc1ccc(NC(=O)Cn2ccc3c(OC)cccc3c2=O)cc1`, the Potency was “inactive” and the cell number change was 0.407%. With `COCCCn1c(C(=O)NC2CCCCC2C)cc2c(=O)n3cccc(C)c3nc21` (stereo unspecified) the Potency was 20.6 µM (active) and the cell number change was 8.96%. In the case of `Cc1cc(C)c2nc(-c3ccncc3)cc(C(=O)N3CCN(Cc4ccccc4Cl)CC3)c2c1`, the Potency was “inactive” and the cell number change was -25.7%. In the case of `O=C(c1ccc([N+](=O)[O-])o1)N1CCN(Cc2ccccc2)CC1`, the Potency was 25.9 µM (active) and the cell number change was -14.3%. In the case of `COc1ccccc1NC(=S)NCc1ccc(Cl)cc1`, the Potency was “inactive” and the cell number change was 8.81%. With `Cc1ccc(C(=O)CCC(=O)OCc2nnc(-c3ccccc3)o2)cc1` the Potency was “inactive”. With `CC1Cc2ccccc2N1C(=O)CSc1nnc(Cn2nnc3ccccc32)n1C` (stereo unspecified) the Potency was “inactive” and the cell number change was -16.3%. For `CCOc1ccccc1N1CC(C(=O)N2CCOCC2)CC1=O` (stereo unspecified), the Potency was “inactive” and the cell number change was 13.3%. With `Cc1ccc2[nH]c(=O)c(CN(CCCN(C)C)C(=S)NCCc3ccccc3)cc2c1` the Potency was “inactive” and the cell number change was -4.82%. With `CN(C)CCC1CCN(c2cc(C#N)c(C#N)cc2[N+](=O)[O-])CC1` the Potency was “inactive” and the cell number change was -1.99%. In the case of `Cc1ccc(/C(O)=C2/C(=O)C(=O)N(CCN3CCOCC3)C2c2ccccn2)cc1` (stereo unspecified), the Potency was 29.1 µM (active). For `Cc1ccc(S(=O)(=O)C2(C(=O)NC3CCCCC3C)CC2)cc1` (stereo unspecified), the Potency was “inactive” and the cell number change was -11.4%. In the case of `CC(=O)Nc1ccc(S(=O)(=O)Nc2nnc(C3CCCCC3)s2)cc1`, the Potency was 3.66 µM (active) and the cell number change was 6.53%. In the case of `COc1cc(-c2noc(CCC(=O)NC3CCCC3)n2)cc(OC)c1OC`, the Potency was “inactive” and the cell number change was -0.87%. In the case of `O=C(CCC1CCCN(C(=O)c2ccc3c(c2)OCO3)C1)N1CCN(c2ccccn2)CC1` (stereo unspecified), the Potency was “inactive” and the cell number change was -1.56%. With `O=C(O)c1ccc(COc2ccc([N+](=O)[O-])cc2)o1` the Potency was “inactive”. In the case of `O=C(CCc1c[nH]c2ccccc12)OCc1cccc([N+](=O)[O-])c1`, the Potency was 5.8 µM (active) and the cell number change was 0.451%. In the case of `CC(C)c1c(C(=O)N/N=C/c2ccccc2OCc2c(F)cccc2Cl)nnn1-c1nonc1N`, the Potency was “inactive”. In the case of `O=[N+]([O-])c1cccnc1NCCNc1ncc(C(F)(F)F)cc1Cl`, the Potency was “inactive” and the cell number change was -29.3%. With `O=C(COc1coc(CN2CCN(c3ccccc3)CC2)cc1=O)NCC1CCCO1` (stereo unspecified) the outcome was “inactive [at 0.0737 µM]”. In the case of `Cc1[nH]n(-c2ccc([N+](=O)[O-])cc2)c(=O)c1C=NCC1CCCO1` (stereo unspecified), the outcome was “inactive [at 9.22 µM]”. With `CCCCOc1cccc(C(=O)O)c1` the Potency was “inactive” and the cell number change was -9.86%. For `CN=Cc1nc(-c2ccccc2)oc1O`, the Potency was “inactive” and the cell number change was 3.36%. With `COC(=O)[C@@]1(Cc2ccc(OC)cc2)[C@H]2c3cc(C(=O)N4CCCC4)n(CCSCCO)c3C[C@H]2CN1C(=O)c1ccccc1` the Potency was “inactive” and the cell number change was 0.624%. For `COc1ccccc1/C=C/c1onc(C)c1S(=O)(=O)N1CCC(C(=O)NC2CCCCCC2)CC1`, the Potency was “inactive” and the cell number change was -0.659%. For `Cc1ccc(-c2csc3ncnc(SCC(=O)c4ccc5c(c4)OCCO5)c23)cc1`, the Potency was 5.17 µM (active) and the cell number change was -23.9%. For `Cc1ccc(C(C)C)c(OCCCN2CCc3ccccc3C2)c1`, the Potency was 14.6 µM (active) and the cell number change was -26.9%. With `COc1ccc(C(C)=O)cc1COc1ccc(F)cc1` the cell number change was -1.38% and the lipid storage change, negative = inhibition was 21.6% [at 9.22 µM] (inactive). For `CCCn1c(=N)c(C(=O)NC2CCCC2)cc2c(=O)n3cccc(C)c3nc21`, the Potency was “inactive” and the cell number change was -9.76%. For `O=C(O)CCN=C1CCCc2ccccc2N1`, the Potency was “inactive” and the cell number change was -7.32%. For `CCN1CCN(Cc2ccc(NC(=O)c3ccc(C)c(NC(=O)c4ccc5n[nH]nc5c4)c3)cc2C(F)(F)F)CC1`, the Potency was “inactive”. For `Cc1ccc(NC(=O)C(C)Sc2nnc(C)n2CC2CCCO2)cc1` (stereo unspecified), the Potency was “inactive” and the cell number change was 11.7%. With `CC(=O)Nc1cc(C(F)(F)F)ccc1N1CCOCC1` the Potency was “inactive” and the cell number change was 3.32%. In the case of `Cn1c(=O)oc2cc(S(=O)(=O)N3CCCCC3)ccc21`, the Potency was “inactive” and the cell number change was 4.27%. For `Cc1ccc(OCc2ccc(C(=O)NCC3CCCO3)cc2)cc1` (stereo unspecified), the Potency was “inactive” and the cell number change was 13.4%. With `COc1ccc(C(=O)Nc2cc(OC)nc(OC)n2)cc1` the Potency was “inactive” and the cell number change was -3.14%. For `O=C1c2cc(Cl)ccc2OC2(CCNCC2)C12CC(c1ccccc1)=NO2` (stereo unspecified), the Potency was “inactive” and the cell number change was 8.66%. For `CCOC(=O)C1CCCN(C(=O)C2CCN(S(=O)(=O)c3c(C)noc3/C=C/c3ccccc3F)CC2)C1` (stereo unspecified), the Potency was “inactive” and the cell number change was 2.99%. In the case of `C=Cc1ccc(COC(=O)c2cn(CC)c3nc(C)ccc3c2=O)cc1`, the Potency was “inactive”. For `CCOc1ccc2ccccc2c1/C=N/NC(=O)c1ccncc1`, the Potency was “inactive” and the cell number change was 6.87%. With `COc1cc(CC(=O)OCC(=O)NC2CCCCC2C)cc(OC)c1OC` (stereo unspecified) the Potency was “inactive” and the cell number change was -2.51%. In the case of `COc1cccc(Oc2cn[nH]c2-c2ccc(OCC(=O)NN)cc2O)c1`, the Potency was “inactive” and the cell number change was 0.872%. With `O=C(CCN1C(=O)/C(=C\c2cccs2)SC1=S)Nc1nccs1` the Potency was “inactive” and the cell number change was -0.135%. With `Cc1ccc(N(C(C)C(=O)O)S(=O)(=O)c2c(C)n[nH]c2C)cc1` (stereo unspecified) the Potency was “inactive” and the cell number change was 2.85%. In the case of `COc1cc(/C=C2\SC(=S)N(CCCCC(=O)O)C2=O)ccc1OS(=O)(=O)c1ccc(C)cc1`, the Potency was 20.6 µM (active) and the cell number change was -25.4%. In the case of `S=c1nc(C2CC2)n(-c2ccccc2)[nH]1`, the Potency was “inactive” and the cell number change was 6.79%. With `CCc1ccc(CN(C)C(=O)c2cc(=O)c3ccccc3o2)cc1` the Potency was “inactive”. With `COc1ccc(-c2ccc(SCC(=O)N3c4ccccc4CC3C)nn2)cc1OC` (stereo unspecified) the Potency was “inactive”. In the case of `Cc1ccc(NC2OC(CO)C(O)C2O)cc1[N+](=O)[O-]` (stereo unspecified), the Potency was “inactive” and the cell number change was -2.09%. In the case of `O=C(CCl)N(C/C=C/c1ccccc1)c1ccc2c(c1)OCCO2`, the Potency was “inactive”. In the case of `Cc1nn(Cc2ccc(C(=O)O)o2)c(C)c1[N+](=O)[O-]`, the Potency was “inactive” and the cell number change was 19.3%.
